From PubChem BioAssay (NCI)
Compounds without any hit were thinned out: in the full panel of roughly 83,000, 20% have a hit.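 In brief: 96-well plates, 48 h treatment, single concentration, percent growth endpoint.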 Active and inactive are the calls of the source. How the source made its calls: active means growth percent below 10; inactive means the rest.

Key:
Assay in all cases: NCI-60 one-dose screen, 48 h (100 = growth as untreated, 0 = no growth, -100 = all killed)
Conditions in all cases: 10 µM unless noted
RPMI-8226 leukemia = system: RPMI-8226 leukemia
OVCAR-8 ovarian = system: OVCAR-8 ovarian
OVCAR-5 ovarian = system: OVCAR-5 ovarian
OVCAR-4 ovarian = system: OVCAR-4 ovarian
SK-OV-3 ovarian = system: SK-OV-3 ovarian
IGROV1 ovarian = system: IGROV1 ovarian
NCI/ADR-RES ovarian = system: NCI/ADR-RES ovarian
T-47D breast = system: T-47D breast
OVCAR-3 ovarian = system: OVCAR-3 ovarian
HS 578T breast = system: HS 578T breast

Measured: growth

COc1ccc2c(c1)[nH]c(=O)c1c3cc(OC)c(OC)cc3cn21
inactive: OVCAR-8 ovarian 16% | OVCAR-5 ovarian 49.4% | OVCAR-4 ovarian 44.2% | SK-OV-3 ovarian 40.2% | NCI/ADR-RES ovarian 14.8% | T-47D breast 74.1%
active: RPMI-8226 leukemia -72.3% | IGROV1 ovarian -9.03%

O=C(Nc1cccc([N+](=O)[O-])c1)c1cccc(C(=O)Nc2cccc([N+](=O)[O-])c2)c1
active: HS 578T breast 9.17%
inactive: RPMI-8226 leukemia 65.9% | OVCAR-8 ovarian 28.6% | OVCAR-5 ovarian 95.6% | OVCAR-4 ovarian 56.9% | SK-OV-3 ovarian 68.6% | OVCAR-3 ovarian 71.1% | NCI/ADR-RES ovarian 62.2% | T-47D breast 68.4%

CN(C)c1cccc2c(S(=O)(=O)N[C@H]3CC[C@H]4[C@@H]5CCc6cc(O)ccc6[C@H]5CC[C@]34C)cccc12
active: RPMI-8226 leukemia 7.82%
inactive: OVCAR-8 ovarian 45.8% | OVCAR-5 ovarian 78.1% | OVCAR-4 ovarian 50.6% | SK-OV-3 ovarian 33.3% | OVCAR-3 ovarian 19.7% | HS 578T breast 56.5% | NCI/ADR-RES ovarian 12.3% | T-47D breast 21.5%

CCOC(=O)c1c2c(c(C)n1Cc1ccccc1)-c1nc(N)ncc1CC2
inactive: RPMI-8226 leukemia 80% | OVCAR-8 ovarian 104% | OVCAR-5 ovarian 78.6% | OVCAR-4 ovarian 105% | SK-OV-3 ovarian 118% | OVCAR-3 ovarian 125% | HS 578T breast 93.6% | NCI/ADR-RES ovarian 101% | T-47D breast 86.4%

O=C(CN1CCCCC1)Sc1nnc2sc3ccccc3n12
inactive: RPMI-8226 leukemia 108% | OVCAR-8 ovarian 98.8% | OVCAR-5 ovarian 144% | OVCAR-4 ovarian 105% | SK-OV-3 ovarian 89.5% | OVCAR-3 ovarian 111% | HS 578T breast 110% | NCI/ADR-RES ovarian 100% | T-47D breast 92.2%

CCN(CC)CCOc1ccccc1-n1c(C)ccc1-c1ccccc1
inactive: RPMI-8226 leukemia 63.2% | OVCAR-8 ovarian 97.5% | OVCAR-5 ovarian 101% | OVCAR-4 ovarian 106% | SK-OV-3 ovarian 99.5% | OVCAR-3 ovarian 78.9% | HS 578T breast 82.5% | NCI/ADR-RES ovarian 85.4% | T-47D breast 91.9%

CCCc1cc(=O)n2c(C(=O)Nc3ccccc3OC)c(C(=O)Nc3ccc(F)cc3)sc2n1
inactive: RPMI-8226 leukemia 30.5% [30 µM] | OVCAR-8 ovarian 18.5% [30 µM] | OVCAR-5 ovarian 57.8% [30 µM] | OVCAR-4 ovarian 36.2% [30 µM] | SK-OV-3 ovarian 29.9% [30 µM] | OVCAR-3 ovarian 51.3% [30 µM] | NCI/ADR-RES ovarian 24.8% [30 µM] | T-47D breast 85.4% [30 µM]
active: HS 578T breast 9.91% [30 µM]

O=c1c(O)cccn1CCCNCCCN(CCCn1cccc(O)c1=O)CCCn1cccc(O)c1=O
inactive: RPMI-8226 leukemia 131% | OVCAR-8 ovarian 114% | OVCAR-5 ovarian 94.7% | OVCAR-4 ovarian 101% | SK-OV-3 ovarian 97.3% | OVCAR-3 ovarian 103% | HS 578T breast 120% | NCI/ADR-RES ovarian 101% | T-47D breast 101%

CCC(c1ccccc1)c1noc(CCN(CC)CC)n1 (stereo not given)
inactive: RPMI-8226 leukemia 76.7% | OVCAR-8 ovarian 94.8% | OVCAR-5 ovarian 89.8% | OVCAR-4 ovarian 109% | SK-OV-3 ovarian 97% | OVCAR-3 ovarian 115% | HS 578T breast 125% | NCI/ADR-RES ovarian 105% | T-47D breast 94.4%

C[C@]12C[C@H](O)[C@H]3[C@@H](CCC4=CC(=O)CC[C@@]43C)[C@@H]1CC[C@@H]2C(=O)CO
active: RPMI-8226 leukemia 0.491% | NCI/ADR-RES ovarian -34.7%
inactive: OVCAR-8 ovarian 104% | OVCAR-5 ovarian 43.8% | OVCAR-4 ovarian 97.7% | SK-OV-3 ovarian 81.3% | OVCAR-3 ovarian 110% | HS 578T breast 108% | T-47D breast 92%

CCOC(=O)c1c2c(c(C)n1Cc1ccc(OC)cc1)-c1nc(N)ncc1CC2
inactive: RPMI-8226 leukemia 119% | OVCAR-8 ovarian 115% | OVCAR-5 ovarian 103% | OVCAR-4 ovarian 112% | SK-OV-3 ovarian 107% | OVCAR-3 ovarian 104% | HS 578T breast 111% | NCI/ADR-RES ovarian 104% | T-47D breast 105%

O=C1OCC/C1=C\OCCCO/C=C1\CCOC1=O
inactive: RPMI-8226 leukemia 105% | OVCAR-8 ovarian 106% | OVCAR-5 ovarian 107% | OVCAR-4 ovarian 99.5% | SK-OV-3 ovarian 114% | OVCAR-3 ovarian 110% | HS 578T breast 112% | NCI/ADR-RES ovarian 104% | T-47D breast 103%

CN(C)c1nc(N)nc(Cn2c(-c3nonc3N)nc3ccccc32)n1
inactive: RPMI-8226 leukemia 87.9% | OVCAR-8 ovarian 91.9% | OVCAR-5 ovarian 90.6% | OVCAR-4 ovarian 87.8% | SK-OV-3 ovarian 88.8% | OVCAR-3 ovarian 98% | HS 578T breast 77.4% | NCI/ADR-RES ovarian 73.6% | T-47D breast 89.7%

CC(=O)NCCSC(=O)C(=O)SCCNC(C)=O
inactive: RPMI-8226 leukemia 102% | OVCAR-8 ovarian 112% | OVCAR-5 ovarian 95.8% | OVCAR-4 ovarian 103% | SK-OV-3 ovarian 114% | OVCAR-3 ovarian 115% | HS 578T breast 119% | NCI/ADR-RES ovarian 100% | T-47D breast 105%

O=C(O)C(=O)O
active: NCI/ADR-RES ovarian -36.5%
inactive: RPMI-8226 leukemia 94.4% | OVCAR-8 ovarian 75.8% | OVCAR-5 ovarian 56.8% | OVCAR-4 ovarian 99.8% | SK-OV-3 ovarian 95.7% | OVCAR-3 ovarian 114% | HS 578T breast 100% | T-47D breast 94.4%

Cc1cc([N+](=O)[O-])c(C)cc1C(=O)O
inactive: RPMI-8226 leukemia 115% | OVCAR-8 ovarian 103% | OVCAR-5 ovarian 93.7% | OVCAR-4 ovarian 111% | SK-OV-3 ovarian 99.2% | OVCAR-3 ovarian 106% | HS 578T breast 107% | NCI/ADR-RES ovarian 103% | T-47D breast 83.5%

O=C1NC(=O)/C(=C\c2ccccc2)C2=C1CCCC2
active: OVCAR-8 ovarian -6.04% | OVCAR-3 ovarian -73.9%
inactive: RPMI-8226 leukemia 51.3% | OVCAR-5 ovarian 80% | OVCAR-4 ovarian 91.2% | SK-OV-3 ovarian 152% | HS 578T breast 35.2% | NCI/ADR-RES ovarian 61.2% | T-47D breast 198%

O=C(Nc1nc(-c2ccccc2)cs1)c1cc(O)c(O)c(O)c1
inactive: RPMI-8226 leukemia 17.8% | OVCAR-8 ovarian 39% | OVCAR-5 ovarian 89.4% | OVCAR-4 ovarian 44.5% | SK-OV-3 ovarian 70% | OVCAR-3 ovarian 22.3% | HS 578T breast 73.6% | NCI/ADR-RES ovarian 47% | T-47D breast 31.2%

CCOC(=O)C1=C(COCCN)NC(C)=C(C(=O)OC)C1c1ccccc1Cl (stereo not given)
inactive: RPMI-8226 leukemia 45.9% | OVCAR-8 ovarian 82% | OVCAR-5 ovarian 74.7% | OVCAR-4 ovarian 78.9% | SK-OV-3 ovarian 94.2% | OVCAR-3 ovarian 68.5% | HS 578T breast 80.3% | NCI/ADR-RES ovarian 80% | T-47D breast 51.7%

O=c1[nH]c(=O)n(C2CC(O)C(CO)O2)cc1C(F)(F)F (stereo not given)
inactive: OVCAR-8 ovarian 48.5% | OVCAR-5 ovarian 54.5% | OVCAR-4 ovarian 78.1% | SK-OV-3 ovarian 74.3% | OVCAR-3 ovarian 69.7% | HS 578T breast 70.8% | T-47D breast 52.8%
active: RPMI-8226 leukemia -23% | NCI/ADR-RES ovarian -56.9%

CCOC(=O)c1c(C)nc(C)c(C(=O)OCC)c1-c1cccnc1
inactive: RPMI-8226 leukemia 104% | OVCAR-8 ovarian 112% | OVCAR-5 ovarian 97.8% | OVCAR-4 ovarian 97.8% | SK-OV-3 ovarian 99.2% | OVCAR-3 ovarian 115% | HS 578T breast 122% | NCI/ADR-RES ovarian 103% | T-47D breast 92%

O=C(Nc1nc2ccccc2s1)c1cc(-c2ccc(F)cc2)n2nc(-c3ccccc3)cc2n1
inactive: RPMI-8226 leukemia 50.9% | OVCAR-8 ovarian 56.1% | OVCAR-5 ovarian 64.7% | SK-OV-3 ovarian 35% | OVCAR-3 ovarian 20.3% | HS 578T breast 59.7% | NCI/ADR-RES ovarian 61.8% | T-47D breast 45.4%
active: OVCAR-4 ovarian -24.7%

C[n+]1ccc(Nc2ccc(NC(=O)c3ccc(Nc4cc[n+](C)c5ccc(N)cc45)cc3)cc2)cc1
inactive: RPMI-8226 leukemia 68.1% | OVCAR-8 ovarian 94.8% | OVCAR-5 ovarian 90.6% | OVCAR-4 ovarian 103% | SK-OV-3 ovarian 99.1% | OVCAR-3 ovarian 115% | HS 578T breast 108% | NCI/ADR-RES ovarian 99.4% | T-47D breast 102%

CCCCSc1cc(C)nc(N)n1
inactive: RPMI-8226 leukemia 73.4% | OVCAR-8 ovarian 107% | OVCAR-5 ovarian 94% | OVCAR-4 ovarian 98.1% | SK-OV-3 ovarian 97.8% | OVCAR-3 ovarian 103% | HS 578T breast 92.3% | NCI/ADR-RES ovarian 95% | T-47D breast 96.4%

C=C(C[C@@](O)(C(=O)Oc1ccccc1)C(=O)C1CCCCC1)c1ccccc1
inactive: RPMI-8226 leukemia 92% | OVCAR-8 ovarian 101% | OVCAR-5 ovarian 103% | OVCAR-4 ovarian 97.8% | SK-OV-3 ovarian 105% | OVCAR-3 ovarian 106% | HS 578T breast 106% | NCI/ADR-RES ovarian 101% | T-47D breast 96.2%

Cc1cc(C)n2nc(SCC(=O)Nc3sc4c(c3C(N)=O)CCC4)nc2n1
inactive: RPMI-8226 leukemia 148% | OVCAR-8 ovarian 112% | OVCAR-5 ovarian 97.1% | OVCAR-4 ovarian 122% | SK-OV-3 ovarian 118% | OVCAR-3 ovarian 123% | HS 578T breast 121% | NCI/ADR-RES ovarian 102% | T-47D breast 109%

O=C(Nc1ccc(Nc2ccncc2)cc1)c1ccc(Nc2ccnc3ccc([N+](=O)[O-])cc23)cc1[N+](=O)[O-]
inactive: RPMI-8226 leukemia 77.8% | OVCAR-8 ovarian 44.4% | OVCAR-5 ovarian 97.4% | OVCAR-4 ovarian 91.1% | SK-OV-3 ovarian 82.8% | OVCAR-3 ovarian 98.1% | NCI/ADR-RES ovarian 52% | T-47D breast 62.2%
active: HS 578T breast -5.48%

O=C1Nc2ccccc2C12Nc1cc(Cl)ccc1S2 (stereo not given)
inactive: RPMI-8226 leukemia 42% | OVCAR-8 ovarian 104% | OVCAR-5 ovarian 104% | OVCAR-4 ovarian 70.4% | SK-OV-3 ovarian 70.9% | OVCAR-3 ovarian 76.3% | HS 578T breast 135% | NCI/ADR-RES ovarian 97.2% | T-47D breast 42.4%

CC1=NN(c2ccccc2Cl)C(=O)/C1=C\c1cn(S(=O)(=O)c2ccc(C)cc2)c2ccccc12
inactive: RPMI-8226 leukemia 113% | OVCAR-8 ovarian 108% | OVCAR-5 ovarian 88.1% | OVCAR-4 ovarian 103% | SK-OV-3 ovarian 105% | OVCAR-3 ovarian 110% | HS 578T breast 116% | NCI/ADR-RES ovarian 85.1% | T-47D breast 91.5%
